# “And” between values parts separate entries of the source, which are not always exact repeats. Equal entries are not always repeated. Results filed as inconclusive are left out. The source made the active and inactive calls. Rule for the calls, unless noted: active = hit-call score of the fitted dose curve at least 0.9, where 1 is the maximum; inconclusive = response in the unintended direction; inactive = score below 0.9.
# How the values were obtained:
# [1] = read-out: Intercellular Adhesion Molecule 1 (ICAM1), ICAM1 (gene 3383); assay: BSK_3C_ICAM1: BioMAP Diversity Plus: 3C Assay for Intercellular Adhesion Molecule 1 (ICAM1) Biomarker Activity (AID 2283003; active = hit-call score of the fitted dose curve at least 0.9, where 1 is the maximum; inactive = score below 0.9); conditions: primary human endothelial cells (HUVEC); actives raise or lower the signal
# Method in brief: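 Human vascular endothelial primary cells, 3C conditions, 24 h treatment. ICAM-1 by ELISA.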
# [2] = BSK_3C_Proliferation: Cell Proliferation Assessment in the BioMAP Diversity Plus: 3C Assay (AID 2283006; active = hit-call score of the fitted dose curve at least 0.9, where 1 is the maximum; inactive = score below 0.9;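 for AC50: potency may reflect either rise or fall in cell number versus DMSO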); conditions: primary human endothelial cells (HUVEC)
# Method in brief: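 Proliferation of human vascular endothelial primary cells after 48 h dosing, quantified as SRB-stained protein at 560 nm relative to DMSO.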
# [3] = target: human Peroxisome Proliferator-activated Receptor delta (PPARd), PPARD (gene 5467) (UniProt Q03181); assay: ATG_PPARd_TRANS: Attagene TRANS-FACTORIAL HepG2 Assay for human Peroxisome Proliferator-activated Receptor delta (PPARd) (AID 2283002)
# Sequence of human Peroxisome Proliferator-activated Receptor delta (PPARd), PPARD (gene 5467) (Q03181 whole entry, looked up, the tested form may be a part): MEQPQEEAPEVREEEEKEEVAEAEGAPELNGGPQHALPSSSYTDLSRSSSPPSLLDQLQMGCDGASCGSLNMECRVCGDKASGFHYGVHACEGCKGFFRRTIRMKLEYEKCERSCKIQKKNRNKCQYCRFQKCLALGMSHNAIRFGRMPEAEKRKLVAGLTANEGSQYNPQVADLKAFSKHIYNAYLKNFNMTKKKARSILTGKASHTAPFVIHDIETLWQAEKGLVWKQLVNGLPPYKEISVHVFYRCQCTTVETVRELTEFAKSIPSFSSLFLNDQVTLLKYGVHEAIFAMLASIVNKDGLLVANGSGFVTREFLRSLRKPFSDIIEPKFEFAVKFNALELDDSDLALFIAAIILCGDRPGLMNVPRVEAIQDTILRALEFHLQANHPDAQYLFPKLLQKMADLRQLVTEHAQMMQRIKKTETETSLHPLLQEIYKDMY
# Method in brief: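 HepG2 cells transiently transfected with multiplexed GAL4-UAS reporter units and exogenous chimeric NR-Gal4 proteins; 24 h compound exposure. Reporter mRNA measured by RT-PCR, 6-FAM labelling, HpaI digestion and capillary electrophoresis; gain of signal versus DMSO.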
# [4] = target: Nuclear receptor subfamily 1 group I member 2 (Homo sapiens) (UniProt O75469); assay: ATG_PXR_TRANS: Attagene TRANS-FACTORIAL HepG2 Assay for human Pregnane X Receptor (PXR) (AID 2283008)
# Sequence of Nuclear receptor subfamily 1 group I member 2 (Homo sapiens) (O75469 whole entry, looked up, the tested form may be a part): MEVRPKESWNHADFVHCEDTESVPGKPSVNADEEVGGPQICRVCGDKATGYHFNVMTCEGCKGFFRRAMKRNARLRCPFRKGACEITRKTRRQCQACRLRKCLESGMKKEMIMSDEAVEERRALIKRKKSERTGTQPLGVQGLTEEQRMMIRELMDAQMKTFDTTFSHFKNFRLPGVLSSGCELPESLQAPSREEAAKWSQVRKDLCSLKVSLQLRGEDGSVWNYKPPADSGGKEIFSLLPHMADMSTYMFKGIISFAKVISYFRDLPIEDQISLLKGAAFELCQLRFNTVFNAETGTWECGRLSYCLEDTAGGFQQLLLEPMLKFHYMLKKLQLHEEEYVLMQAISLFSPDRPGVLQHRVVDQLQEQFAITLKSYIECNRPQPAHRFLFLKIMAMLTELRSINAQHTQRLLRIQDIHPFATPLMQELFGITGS
# Method in brief: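 HepG2 cells transiently transfected with GAL4-UAS reporter units and PXR-Gal4 chimera, exposed 24 h. Reporter mRNA quantified by RT-PCR, fluorescent labelling, HpaI digestion and capillary electrophoresis; gain of signal vs DMSO.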
# [5] = target: human Retinoic Acid Receptor gamma (RARg), RARG (gene 5916) (UniProt P13631); assay: ATG_RARg_TRANS: Attagene TRANS-FACTORIAL HepG2 Assay for human Retinoic Acid Receptor gamma (RARg) (AID 2283009);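 for AC50: AC50 is for reporter induction above DMSO meaning RARg activation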
# Sequence of human Retinoic Acid Receptor gamma (RARg), RARG (gene 5916) (P13631 whole entry, looked up, the tested form may be a part): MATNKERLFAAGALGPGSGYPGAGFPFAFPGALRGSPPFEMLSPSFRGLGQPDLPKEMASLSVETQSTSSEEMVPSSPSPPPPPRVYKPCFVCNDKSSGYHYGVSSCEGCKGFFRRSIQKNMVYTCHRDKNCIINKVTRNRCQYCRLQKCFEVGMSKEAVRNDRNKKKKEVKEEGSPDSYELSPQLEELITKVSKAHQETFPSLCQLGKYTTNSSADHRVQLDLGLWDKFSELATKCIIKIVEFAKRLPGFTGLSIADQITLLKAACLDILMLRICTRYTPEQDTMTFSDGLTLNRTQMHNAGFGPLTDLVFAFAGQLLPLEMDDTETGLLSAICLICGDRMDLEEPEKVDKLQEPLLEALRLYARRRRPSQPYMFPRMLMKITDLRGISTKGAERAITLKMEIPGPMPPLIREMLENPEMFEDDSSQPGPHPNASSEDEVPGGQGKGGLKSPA
# Method in brief: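 HepG2, RARg-GAL4 TRANS system, 24 h exposure; reporter mRNA by RT-PCR + CE fluorescence; increase over DMSO.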
# [6] = target: human RAR-related Orphan Receptor beta (RORb), RORB (gene 6096) (UniProt Q92753); assay: ATG_RORb_TRANS: Attagene TRANS-FACTORIAL HepG2 Assay for human RAR-related Orphan Receptor beta (RORb) (AID 2283010)
# Sequence of human RAR-related Orphan Receptor beta (RORb), RORB (gene 6096) (Q92753 whole entry, looked up, the tested form may be a part): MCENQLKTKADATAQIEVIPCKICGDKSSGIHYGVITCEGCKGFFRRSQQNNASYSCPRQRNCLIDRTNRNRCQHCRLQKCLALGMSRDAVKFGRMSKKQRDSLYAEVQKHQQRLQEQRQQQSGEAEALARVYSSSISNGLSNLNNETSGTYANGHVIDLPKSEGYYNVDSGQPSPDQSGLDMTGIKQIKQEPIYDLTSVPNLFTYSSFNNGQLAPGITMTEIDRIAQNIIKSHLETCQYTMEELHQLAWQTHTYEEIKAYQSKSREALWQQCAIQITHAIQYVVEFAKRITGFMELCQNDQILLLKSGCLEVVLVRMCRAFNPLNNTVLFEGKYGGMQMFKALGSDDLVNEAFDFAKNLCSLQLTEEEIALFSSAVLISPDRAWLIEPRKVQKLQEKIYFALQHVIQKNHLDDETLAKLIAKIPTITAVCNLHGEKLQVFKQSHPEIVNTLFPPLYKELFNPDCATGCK
# Method in brief: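 In this TRANS-format test, human HepG2 cells express chimeric NR-Gal4 fusion proteins driving GAL4-UAS reporters. After 24 h dosing, reporter transcripts are measured by fluorescent RT-PCR/capillary electrophoresis, with DMSO as negative control.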
# [7] = target: human RAR-related Orphan Receptor gamma (RORg), RORC (gene 6097) (UniProt P51449); assay: ATG_RORg_TRANS: Attagene TRANS-FACTORIAL HepG2 Assay for human RAR-related Orphan Receptor gamma (RORg) (AID 2283011)
# Sequence of human RAR-related Orphan Receptor gamma (RORg), RORC (gene 6097) (P51449 whole entry, looked up, the tested form may be a part): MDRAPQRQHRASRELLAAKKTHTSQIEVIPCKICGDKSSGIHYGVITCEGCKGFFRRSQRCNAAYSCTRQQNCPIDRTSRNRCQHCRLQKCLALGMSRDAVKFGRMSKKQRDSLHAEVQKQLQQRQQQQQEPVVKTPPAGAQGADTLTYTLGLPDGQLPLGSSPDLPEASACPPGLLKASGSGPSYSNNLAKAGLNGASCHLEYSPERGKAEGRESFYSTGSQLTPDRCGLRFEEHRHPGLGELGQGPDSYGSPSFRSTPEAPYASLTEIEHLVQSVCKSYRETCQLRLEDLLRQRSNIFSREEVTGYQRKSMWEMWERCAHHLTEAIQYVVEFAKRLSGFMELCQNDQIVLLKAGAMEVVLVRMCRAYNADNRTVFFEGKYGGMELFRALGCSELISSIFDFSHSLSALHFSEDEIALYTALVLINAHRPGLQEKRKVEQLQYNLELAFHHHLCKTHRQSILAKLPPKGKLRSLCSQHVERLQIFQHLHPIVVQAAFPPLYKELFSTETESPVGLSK
# Method in brief: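 Transient MRTU transfection of HepG2 (TRANS format, exogenous NR-Gal4 chimera). 24 h dosing. Total RNA → oligo(dT) RT → PCR → 6-FAM labelling → HpaI cut → CE. Gain vs DMSO.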
# [8] = target: Peroxisome proliferator-activated receptor gamma (Homo sapiens) (UniProt P37231); assay: ATG_PPARg_TRANS: Attagene TRANS-FACTORIAL HepG2 Assay for human Peroxisome Proliferator-activated Receptor-gamma (PPARg) (AID 2283007)
# Sequence of Peroxisome proliferator-activated receptor gamma (Homo sapiens) (P37231 whole entry, looked up): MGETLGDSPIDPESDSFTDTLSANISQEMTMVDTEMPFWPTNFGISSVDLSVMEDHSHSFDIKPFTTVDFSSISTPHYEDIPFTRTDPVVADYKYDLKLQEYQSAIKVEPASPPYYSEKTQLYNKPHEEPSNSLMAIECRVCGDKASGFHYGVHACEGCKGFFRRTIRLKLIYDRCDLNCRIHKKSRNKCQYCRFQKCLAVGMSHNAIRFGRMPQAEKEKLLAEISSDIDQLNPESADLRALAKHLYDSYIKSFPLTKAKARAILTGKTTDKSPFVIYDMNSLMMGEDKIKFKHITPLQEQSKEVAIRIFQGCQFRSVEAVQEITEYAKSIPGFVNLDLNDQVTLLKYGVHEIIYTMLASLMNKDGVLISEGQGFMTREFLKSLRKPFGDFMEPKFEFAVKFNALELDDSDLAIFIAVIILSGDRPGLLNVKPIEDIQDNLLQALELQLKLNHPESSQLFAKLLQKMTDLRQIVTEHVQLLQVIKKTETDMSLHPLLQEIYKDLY
# Method in brief: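 Twenty-four hours after chemical dosing of transiently transfected HepG2 cells, isolated RNA was converted to cDNA, reporter sequences amplified and 6-FAM-labelled, then HpaI-digested and analysed by capillary electrophoresis. Signal increase against DMSO was fitted.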
# [9] = target: human Retinoic Acid Receptor beta (RARb), RARB (gene 5915) (UniProt P10826); assay: ATG_RARb_TRANS: Attagene TRANS-FACTORIAL HepG2 Assay for human Retinoic Acid Receptor beta (AID 2283004)
# Sequence of human Retinoic Acid Receptor beta (RARb), RARB (gene 5915) (P10826 whole entry, looked up, the tested form may be a part): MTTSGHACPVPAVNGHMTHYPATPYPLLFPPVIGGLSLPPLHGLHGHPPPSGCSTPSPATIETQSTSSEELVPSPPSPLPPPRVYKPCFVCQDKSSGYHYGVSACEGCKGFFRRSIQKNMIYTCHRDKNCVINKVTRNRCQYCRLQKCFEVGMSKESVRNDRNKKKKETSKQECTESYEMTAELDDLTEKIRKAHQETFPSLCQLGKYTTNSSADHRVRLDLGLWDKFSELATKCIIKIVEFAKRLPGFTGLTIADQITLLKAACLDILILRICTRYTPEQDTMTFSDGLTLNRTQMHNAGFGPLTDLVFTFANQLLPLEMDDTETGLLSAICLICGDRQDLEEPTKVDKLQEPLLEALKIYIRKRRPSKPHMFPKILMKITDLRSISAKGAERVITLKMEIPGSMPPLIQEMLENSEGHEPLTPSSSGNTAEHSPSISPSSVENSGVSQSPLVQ
# Method in brief: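 Readout is reporter mRNA induction: RNA reverse-transcribed, PCR-amplified, FAM-labelled, HpaI-cut and resolved by capillary electrophoresis. Transiently transfected HepG2 cells carrying exogenous NR–Gal4 chimeras were dosed for 24 h; activity fitted upward relative to DMSO.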
# [10] = target: Retinoic acid receptor alpha (Homo sapiens) (UniProt P10276); assay: ATG_RARa_TRANS: Attagene TRANS-FACTORIAL HepG2 Assay for human Retinoic Acid Receptor alpha (RARa) (AID 2283005)
# Sequence of Retinoic acid receptor alpha (Homo sapiens) (P10276 whole entry, looked up, the tested form may be a part): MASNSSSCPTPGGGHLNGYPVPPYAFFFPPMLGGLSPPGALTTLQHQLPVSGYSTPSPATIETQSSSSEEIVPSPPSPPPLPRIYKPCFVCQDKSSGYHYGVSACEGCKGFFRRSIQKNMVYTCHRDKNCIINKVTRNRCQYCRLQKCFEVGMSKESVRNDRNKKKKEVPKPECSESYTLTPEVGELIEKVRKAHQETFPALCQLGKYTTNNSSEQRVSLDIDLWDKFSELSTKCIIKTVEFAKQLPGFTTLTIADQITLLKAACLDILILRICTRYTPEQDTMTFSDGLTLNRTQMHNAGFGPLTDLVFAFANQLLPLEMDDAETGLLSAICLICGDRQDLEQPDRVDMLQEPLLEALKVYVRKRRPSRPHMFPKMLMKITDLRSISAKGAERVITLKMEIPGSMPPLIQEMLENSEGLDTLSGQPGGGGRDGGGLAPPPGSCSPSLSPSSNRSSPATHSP
# Method in brief: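 HepG2 cells transiently transfected with multiple reporter units expressing chimeric RARα-GAL4 fusion, with GAL4-UAS-driven reporters. After 24 h compound exposure, reporter mRNA induction quantified by RT-PCR and capillary electrophoresis with fluorescent labeling; gain-of-signal fitted relative to DMSO control.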
smiles,measurement,setting,value
CCCCCCCCCCCCOS(=O)(=O)O,outcome,[1],inactive
same,outcome,[2],inactive
CC(=O)Nc1ccc(S(N)(=O)=O)cc1,outcome,[3],inactive
same,outcome,[4],inactive
same,outcome,[5],inactive
same,outcome,[6],inactive
Nc1ccn([C@@H]2O[C@H](CO)[C@@H](O)C2O)c(=O)n1 (stereo partly drawn),AC50,[3],56.6 µM (active)
same,outcome,[7],inactive
O=C(NO)c1ccccc1,outcome,[1],inactive
same,outcome,[2],inactive
same,outcome,[4],inactive
same,outcome,[6],inactive
same,outcome,[7],inactive
CCCCCCCC(OC)OC,outcome,[3],inactive
same,outcome,[8],inactive
same,outcome,[7],inactive
CC(O)COc1ccccc1 (stereo not drawn),outcome,[9],inactive
same,outcome,[10],inactive
same,outcome,[8],inactive
same,outcome,[4],inactive
same,outcome,[5],inactive
same,outcome,[6],inactive
same,outcome,[7],inactive
CCCCCCCCC1CCC(=O)O1 (stereo not drawn),outcome,[3],inactive
same,outcome,[8],inactive
same,outcome,[4],inactive
same,outcome,[6],inactive
same,outcome,[7],inactive
CCCCCCCCCCCC,outcome,[1],inactive
same,outcome,[10],inactive
same,AC50,[2],36.1 µM (active) and 31 µM (active)
same,outcome,[8],inactive
same,outcome,[4],inactive
same,outcome,[5],inactive
same,outcome,[7],inactive
CCCCC=O,outcome,[1],inactive
same,outcome,[2],inactive
same,outcome,[4],inactive
same,outcome,[6],inactive
same,outcome,[7],inactive
FC(F)=C(F)C(F)(F)C(F)(F)C(F)(F)C(F)F,outcome,[3],inactive
same,outcome,[8],inactive
same,outcome,[4],inactive
same,outcome,[6],inactive
same,outcome,[7],inactive
NS(=O)(=O)O,outcome,[3],inactive
same,outcome,[8],inactive
same,outcome,[4],inactive
same,outcome,[6],inactive
same,outcome,[7],inactive
C=CC(C)(CCC=C(C)C)OC(C)=O (stereo not drawn),outcome,[1],inactive
same,AC50,[2],34.2 µM (active)
same,outcome,[8],inactive
same,AC50,[4],29.5 µM (active)
same,outcome,[6],inactive
same,outcome,[7],inactive
Oc1cccc2c(O)cccc12,outcome,[3],inactive
same,AC50,[8],48.4 µM (active)
same,outcome,[4],inactive
same,outcome,[6],inactive
same,outcome,[7],inactive
CN(C)CCOC(c1ccccc1)c1ccccc1,outcome,[1],inactive
same,outcome,[2],inactive
same,outcome,[4],inactive
same,outcome,[5],inactive
CCCCC(CC)C(=O)OCCOCCOCCOCCOC(=O)C(CC)CCCC (stereo not drawn),outcome,[1],inactive
same,AC50,[2],20 µM (active)
same,outcome,[8],inactive
same,AC50,[4],35.3 µM (active)
CCN(CCC#N)c1ccccc1,outcome,[9],inactive
same,outcome,[10],inactive
same,outcome,[8],inactive
same,AC50,[4],38.1 µM (active)
same,outcome,[5],inactive
same,outcome,[6],inactive
C[C@]12CC[C@@H]3c4ccc(O)cc4CC[C@H]3[C@@H]1CC[C@@H]2OC(=O)CCC1CCCC1,outcome,[3],inactive
same,outcome,[4],inactive
same,outcome,[7],inactive
CCN(CC)CC,outcome,[3],inactive
same,outcome,[4],inactive
same,outcome,[5],inactive
same,outcome,[7],inactive
COc1cc(OC)nc(NC(=O)NS(=O)(=O)Nc2ccccc2C(=O)N(C)C)n1,outcome,[1],inactive
same,outcome,[10],inactive
same,outcome,[2],inactive
same,outcome,[8],inactive
Cc1ccccc1C(OCCN(C)C)c1ccccc1 (stereo not drawn),outcome,[3],inactive
same,outcome,[4],inactive
same,outcome,[5],inactive
O=C(CCCN1CCC(O)(c2ccc(Cl)cc2)CC1)c1ccc(F)cc1,outcome,[1],inactive
same,AC50,[2],7.3 µM (active)
Cc1ccc(C(=O)c2ccccc2)cc1,outcome,[1],inactive
same,AC50,[2],32.1 µM (active)
same,AC50,[8],100 µM (active)
same,AC50,[4],19.9 µM (active)
same,outcome,[6],inactive
FC(OC(F)(F)C(F)(F)C(F)(F)F)C(F)(F)F (stereo not drawn),outcome,[3],inactive
same,outcome,[8],inactive
same,outcome,[6],inactive
same,outcome,[7],inactive
CCCCCCCCCCCCCCCCCC[N+](C)(C)Cc1ccccc1,AC50,[1],2.56 µM (active)
same,outcome,[9],inactive
same,outcome,[10],inactive
same,AC50,[2],0.281 µM (active)
same,AC50,[8],83.5 µM (active)
same,outcome,[4],inactive
same,AC50,[5],89.2 µM (active)
same,outcome,[7],inactive
CCOC(OCC)C(=O)c1ccccc1,outcome,[9],inactive
same,outcome,[10],inactive
same,outcome,[8],inactive
same,AC50,[4],16.7 µM (active)
same,outcome,[6],inactive
FCOC(C(F)(F)F)C(F)(F)F,outcome,[3],inactive
same,outcome,[5],inactive
same,outcome,[6],inactive
CC(C)c1c(C(=O)Nc2ccccc2)c(-c2ccccc2)c(-c2ccc(F)cc2)n1CC[C@@H](O)C[C@@H](O)CC(=O)O,outcome,[3],inactive
same,AC50,[8],20.3 µM (active) and 19.6 µM (active)
same,AC50,[4],9.99 µM (active)
same,outcome,[7],inactive
O=C1OC(=O)C(F)(F)C1(F)F,outcome,[9],inactive
same,outcome,[10],inactive
same,outcome,[8],inactive
same,outcome,[5],inactive
CCc1cccc(CC)c1NC(=O)C(=O)O,outcome,[3],inactive
same,outcome,[4],inactive
same,outcome,[7],inactive
CN(Cc1cnc2nc(N)nc(N)c2n1)c1ccc(C(=O)N[C@@H](CCC(=O)O)C(=O)O)cc1,outcome,[1],inactive
same,outcome,[9],inactive
same,outcome,[10],inactive
same,outcome,[2],inactive
same,outcome,[8],inactive
same,outcome,[5],inactive
same,outcome,[6],inactive
same,outcome,[7],inactive
CC(C)(c1ccc(Oc2ccc(N)cc2)cc1)c1ccc(Oc2ccc(N)cc2)cc1,outcome,[3],inactive
same,AC50,[8],1.69 µM (active)
same,AC50,[4],2.28 µM (active)
same,outcome,[7],inactive
CCC(C)c1ccccc1O (stereo not drawn),outcome,[1],inactive
same,outcome,[2],inactive
same,outcome,[8],inactive
same,AC50,[4],45.7 µM (active) and 24.8 µM (active)
same,outcome,[6],inactive
same,outcome,[7],inactive
O=CC(F)(F)C(F)(F)C(F)(F)C(F)F,outcome,[3],inactive
same,outcome,[8],inactive
same,outcome,[4],inactive
same,outcome,[6],inactive
c1ccc2c(c1)CCC2,outcome,[5],inactive
same,outcome,[7],inactive
CC1CNCC(C)O1 (stereo not drawn),outcome,[9],inactive
same,outcome,[8],inactive
same,outcome,[4],inactive
same,outcome,[5],inactive
same,outcome,[7],inactive
CCCC=O,outcome,[9],inactive
same,outcome,[10],inactive
same,outcome,[4],inactive
same,outcome,[5],inactive
same,outcome,[6],inactive
same,outcome,[7],inactive
O=C(F)C(F)(F)C(F)(F)C(F)(F)C(=O)F,outcome,[10],inactive
same,outcome,[4],inactive
same,outcome,[7],inactive
CC(C)CCOCCC(C)C,outcome,[10],inactive
same,outcome,[7],inactive
NC(C(F)(F)F)C(F)(F)F,outcome,[4],inactive
same,outcome,[5],inactive
COCC1CCC(CO)CC1 (stereo not drawn),outcome,[8],inactive
same,outcome,[4],inactive
same,outcome,[5],inactive
same,outcome,[7],inactive

# — PubChem BioAssay (EPA / NIEHS)
